The nature of experiment [1]: qHTS assay for small molecules that induce genotoxicity in human embryonic kidney cells expressing luciferase-tagged ATAD5 (AID 651632). Note: nearly all actives have a fitted effect of over 15% in size. The method in brief:
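Cells were seeded at 2,000 per well, dosed with compound, and incubated 16 hr at 37C in 5% CO2. Luciferase activity was then quantified after a 30 min room-temperature incubation with Amplite.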
(In general: qHTS replaces the single test concentration by a dilution series.)

Experiment [2] is described as follows: qHTS assay for small molecules that induce genotoxicity in human embryonic kidney cells expressing luciferase-tagged ATAD5 - cell viability (AID 651634; calls by dose curve; note: nearly all actives have a fitted effect of over 25% in size). In short, it runs like this: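 Cells (HEK293T, luciferase-tagged ATAD5) are seeded at 2,000 per well, dosed with compound or DMSO vehicle, and incubated 15.5 hr at 37C and 5% CO2. CellTiter-Fluor is added for 30 min before fluorescence is measured.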

The nature of experiment [3]: qHTS assay for small molecule disruptors of the mitochondrial membrane potential - cell viability (AID 720634; calls by dose curve;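 note: human HepG2 liver cancer cells; series mostly up to about 83 µM; nearly all actives have a fitted effect of over 20% in size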). The method in brief: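 Cytotoxicity was measured by ATP quantitation in HepG2 wells that had first been treated with compound for 1 hr and stained with m-MPI dye; CellTiter-Glo incubation was 30 min at room temperature.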
Experiment [4] is described as follows: qHTS assay to test for compound auto fluorescence at 590 nm (red) in HepG2 cells (AID 720674). In short, it runs like this: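 Rose Bengal sodium served as the red fluorophore standard. HepG2 monolayers (overnight attachment, MEM with 10% FBS) were exposed to test compounds for 1 hr at 37 C and read at Ex 540/Em 590 nm.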
A short description of experiment [5]: qHTS assay to test for compound auto fluorescence at 535 nm (green) in HepG2 cells (AID 720675).
Experiment [6] can be described thus: qHTS assay to test for compound auto fluorescence at 460 nm (blue) in HEK293 cells (AID 720678). The method in brief: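 After cell attachment (4-5 hr, 37C), compounds were pinned onto HEK293 monolayers in 10% dialyzed FBS medium. The blue channel (405/460 nm) was read following overnight culture. Equivalency was calculated against triamterene.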
The nature of experiment [7]: qHTS assay to test for compound auto fluorescence at 535 nm (green) in HEK293 cells (AID 720680).
Experiment [8] can be described thus: qHTS assay to test for compound auto fluorescence at 460 nm (blue) in HEK293 cell free culture (AID 720681). The method in brief:
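Test compounds were pinned into cell-free culture medium (DMEM with 10% FBS) and fluorescence was read directly at Ex/Em 405/460 nm. Signals were expressed as fluorescence equivalents of triamterene, with DMSO vehicle as control.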

Experiment [9] is described as follows: qHTS assay to test for compound auto fluorescence at 535 nm (green) in HEK293 cell free culture (AID 720682). The method in brief: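 Read-out: 485/535 nm fluorescence intensity, calibrated against fluorescein. Medium only (DMEM + 10% FBS, no cells); test compound or DMSO vehicle added by pintool before plate reading.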
A short description of experiment [10]: qHTS assay to test for compound auto fluorescence at 590 nm (red) in HEK293 cell free culture (AID 720683). The method in brief:
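Tox21 10K library compounds were pinned into cell-free DMEM with 10% FBS and fluorescence was read at excitation 540 nm. Activity is expressed as Rose Bengal sodium equivalency.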

A short description of experiment [11]: qHTS assay to test for compound auto fluorescence at 590 nm (red) in HepG2 cell free culture (AID 720684). The method in brief: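 Readout: intrinsic compound fluorescence at 590 nm emission after 540 nm excitation, scaled to Rose Bengal sodium. Matrix was cell-free MEM with 10% FBS; DMSO vehicle wells served as control.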
Experiment [12] can be described thus: qHTS assay to test for compound auto fluorescence at 460 nm (blue) in HepG2 cell free culture (AID 720685). The method in brief: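 Cell-free plates of MEM plus 10% FBS received 23 nL compound or DMSO vehicle; blue-channel (405/460 nm) intensity scored against triamterene as reference fluorophore.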
Experiment [13] can be described thus: qHTS assay to test for compound auto fluorescence at 535 nm (green) in HepG2 cell free culture (AID 720686).
Experiment [14] is described as follows: qHTS assay to test for compound auto fluorescence at 460 nm (blue) in HepG2 cells (AID 720687). In short, it runs like this: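 Cells (2,000/well in MEM with 10% FBS) attached overnight at 37 C, then were exposed to compound or DMSO for 1 hr at 37 C, 5% CO2. Fluorescence read at Ex/Em 405/460 nm, expressed as triamterene-equivalent signal.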
The nature of experiment [15]: qHTS assay to test for compound auto fluorescence at 590 nm (red) in HEK293 cells (AID 720679). The method in brief:
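Plates of HEK293 cells (10% dialyzed FBS) are treated with 23 nL compound or DMSO vehicle after a 4-5 hr attachment period, incubated overnight at 37C, and read for red fluorescence at 540/590nm.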

Experiment [16] in a line: qHTS assay for small molecule disruptors of the mitochondrial membrane potential (AID 720635). Note: potency is the fitted concentration of half-maximal effect. In short, it runs like this:
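HepG2 cells (2,000/well) attached overnight at 37C, then took compound for 1 hr at 37C, 5% CO2. Mito-MPS dye was added for 30 min; fluorescence was read at 490/535 nm (monomers) and 540/590 nm (aggregates).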

Experiment [17] deals with Glucocorticoid receptor (Homo sapiens) (UniProt P04150). As to the kind of experiment: qHTS assay to identify small molecule agonists of the glucocorticoid receptor (GR) signaling pathway (AID 720691; active = well fitted activation curve with a large enough effect in the signal ratio in the repeat runs, not every such curve was filed as active; the % refers to the signal ratio). The method in brief:
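Steps: seed GR-bla HeLa cells, incubate 4 h at 37 C/5% CO2; pin-transfer DMSO-dissolved compounds; incubate 18 h at 37 C; add LiveBLAzer B/G FRET substrate; after 2 h at room temperature, measure fluorescence.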

The target is the same in experiment [18]. As to the kind of experiment: qHTS assay to identify small molecule antagonists of the glucocorticoid receptor (GR) signaling pathway (AID 720692; active = well fitted inhibition curve with a large enough effect in the signal ratio in the repeat runs, not every such curve was filed as active; the % refers to the signal ratio). In short, it runs like this: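 Antagonism was scored as loss of dexamethasone-driven (5 nM final) reporter signal in HeLa cells bearing a glucocorticoid response element–beta-lactamase construct, after 18 h compound exposure at 37 C and 2 h FRET substrate loading.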

Experiment [19] is described as follows: qHTS assay for small molecule agonists of the p53 signaling pathway - cell viability (AID 651633; calls by dose curve;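 note: p53RE-bla HCT reporter cells with a stable beta-lactamase p53 reporter; series mostly up to about 83 µM; nearly all actives have a fitted effect of over 30% in size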). In short, it runs like this:
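p53RE-bla cells, seeded at 4,000 per well and rested 5 h at 37 C/5% CO2, received compounds in DMSO for 16 h at 37 C. CellTiter-Glo was then added, and luminescence was read after 30 min at room temperature to gauge cytotoxicity.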

Unmarked numbers belong to inactive results. Results filed as inconclusive are left out. Activity calls are given as the source filed them. Unless noted, calls come from the whole dose curve; as a rule, active = well fitted curve in the direction sought with a large enough effect in the repeat runs; inconclusive = weak or mixed curves; inactive = no such curve, though single readings can be large; an effect the other way counts as inactive or inconclusive.

Sequence of Glucocorticoid receptor (Homo sapiens) (P04150 whole entry, looked up): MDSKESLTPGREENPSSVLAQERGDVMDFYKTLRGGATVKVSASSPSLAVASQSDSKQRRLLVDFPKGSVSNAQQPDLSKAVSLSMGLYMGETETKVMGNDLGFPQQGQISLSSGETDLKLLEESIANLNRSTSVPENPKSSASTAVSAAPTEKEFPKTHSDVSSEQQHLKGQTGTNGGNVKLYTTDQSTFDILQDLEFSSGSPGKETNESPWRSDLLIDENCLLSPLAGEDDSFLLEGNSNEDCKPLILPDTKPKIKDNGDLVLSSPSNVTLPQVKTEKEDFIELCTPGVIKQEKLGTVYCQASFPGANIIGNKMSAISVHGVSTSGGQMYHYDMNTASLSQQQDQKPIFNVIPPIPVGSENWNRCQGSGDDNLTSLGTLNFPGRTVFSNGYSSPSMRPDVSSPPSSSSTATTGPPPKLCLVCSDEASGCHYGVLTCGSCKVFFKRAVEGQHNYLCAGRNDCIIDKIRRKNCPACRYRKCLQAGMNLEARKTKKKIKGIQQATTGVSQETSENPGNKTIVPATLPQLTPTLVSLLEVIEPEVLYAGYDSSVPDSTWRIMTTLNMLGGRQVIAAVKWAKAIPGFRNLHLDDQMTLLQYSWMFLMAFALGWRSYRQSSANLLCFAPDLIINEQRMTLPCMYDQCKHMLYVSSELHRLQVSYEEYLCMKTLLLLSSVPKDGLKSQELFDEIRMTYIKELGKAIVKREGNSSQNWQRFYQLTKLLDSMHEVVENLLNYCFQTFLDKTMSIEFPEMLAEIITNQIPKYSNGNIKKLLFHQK

For `CC1=C(CC(=O)O)c2cc(F)ccc2/C1=C\c1ccc(S(C)(=O)=O)cc1`, the Potency result in experiment [1], in experiment [2] and in experiment [3] was “inactive” each time. Also, the outcome in experiment [4], in [5], in experiment [6], in experiment [7], in [8] and in experiment [9] was inactive. For the same compound, the call in experiment [10], in experiment [11], in [12], in experiment [13] and in experiment [14] was inactive.

In the case of `O=C(O)C(=O)Cc1c[nH]c2ccccc12`, the Potency entry in [1], in experiment [2] and in [3] was “inactive” in each case. The call in [5], in [15], in experiment [7], in [8], in experiment [9] and in [10] was inactive. The result in experiment [11], in experiment [12] and in experiment [13] was inactive.

For the compound `Cc1nc(-c2ccccn2)ncc1C(=O)Nn1cc(C)c2cc(F)ccc21`, the Potency result in [1], in experiment [2], in [3], in experiment [16], in experiment [17] and in experiment [18] was “inactive” in each case. Moreover, the compound was called inactive in experiment [5], in [6], in experiment [15], in experiment [7], in experiment [8] and in [9]. In addition, the call in experiment [10], in [11], in experiment [12], in [13] and in experiment [14] was inactive.

With `CN1CCN(c2c(F)cc3c(=O)c(C(=O)O)cn(CCF)c3c2F)CC1`, the Potency result in experiment [19], in experiment [3], in experiment [16], in [17] and in experiment [18] was “inactive” in each case. For the same compound, the result in experiment [4], in experiment [5], in experiment [6], in experiment [15], in experiment [9] and in experiment [10] was inactive. Further, the compound was classed as inactive in [11], in experiment [12], in experiment [13] and in experiment [14].

Regarding `CC(C)(C)c1cccc(O)c1`, the Potency entry in [1], in experiment [2], in experiment [3] and in [18] was “inactive” each time. Also, the Potency in experiment [16] was 48.6 µM (active). Besides, the outcome in experiment [5], in experiment [6], in experiment [15], in experiment [8], in experiment [9] and in [10] was inactive. For the same compound, the compound was classed as inactive in experiment [11], in [12], in experiment [13] and in [14].

As to `CCN(CC)CCOc1ccc(Cc2ccccc2)cc1`, the Potency result in experiment [1], in [2] and in experiment [3] was “inactive” throughout. Besides, the result in [4], in experiment [5], in [6], in [7], in experiment [8] and in [9] was inactive. Also, the outcome in experiment [10], in [11], in experiment [12], in experiment [13] and in experiment [14] was inactive.

For `O=[N+]([O-])c1nccn1CO[C@@H](CO)[C@H](O)CO`, the Potency result in experiment [1], in experiment [2], in [16] and in experiment [18] was “inactive” in each case. The compound was called inactive in experiment [4], in experiment [5], in [6], in experiment [15], in experiment [7] and in experiment [9]. In addition, the result in experiment [10], in experiment [11], in experiment [12], in experiment [13] and in [14] was inactive.

Regarding `O=C1CCCCCCCCCCC(=O)OCCO1`, the Potency entry in [1], in [2] and in [18] was “inactive” in each case. For the same compound, the Potency in experiment [16] was 27.3 µM (active). The compound was classed as inactive in [5], in experiment [6], in experiment [15], in [7], in [8] and in [9]. The outcome in experiment [11], in experiment [12], in [13] and in [14] was inactive.

Consider `CCC(=O)Nc1ccc(O)cc1`, for which the Potency entry in experiment [1], in experiment [16], in [17] and in experiment [18] was “inactive” each time. In addition, the result in experiment [4], in experiment [5], in experiment [6], in experiment [15], in experiment [7] and in experiment [8] was inactive. Besides, the call in experiment [9], in experiment [10], in experiment [11], in experiment [12], in [13] and in experiment [14] was inactive.

`CC(C)(C)C1CCCCC1=O` (stereo not given): the Potency entry in experiment [1], in experiment [2], in experiment [3] and in experiment [17] was “inactive” throughout. Also, the compound was classed as inactive in experiment [5], in experiment [6], in experiment [7], in experiment [8], in [9] and in experiment [11]. Also, the outcome in experiment [12], in [13] and in experiment [14] was inactive.

As to `Cc1c(N)cccc1N`, the Potency entry in experiment [19], in experiment [2], in experiment [3], in experiment [17] and in experiment [18] was “inactive” throughout. Moreover, the Potency in experiment [16] is 17.6 µM (active). Further, the compound was called inactive in [4], in [5], in [15], in experiment [7], in experiment [8] and in [9]. Also, the result in [11], in [12], in [13] and in experiment [14] was inactive.

As for `Cc1c[nH]c(=S)[nH]c1=O`, the Potency result in experiment [1], in experiment [2] and in [3] was “inactive” each time. The compound was called inactive in [4], in experiment [5], in [6], in [15], in [8] and in [9]. The result in experiment [10], in experiment [11], in experiment [12], in experiment [13] and in experiment [14] was inactive.

In the case of `CCCCCCCCc1ccc(S(=O)(=O)O)cc1`, the Potency entry in experiment [1], in [3], in experiment [17] and in experiment [18] was “inactive” in each case. Further, the outcome in experiment [4], in experiment [5], in [6], in experiment [15], in experiment [7] and in [8] was inactive. The compound was classed as inactive in experiment [9], in experiment [10], in [12], in [13] and in experiment [14].

Turning to `CC(C)NCC(O)COc1ccc(CCOCC2CC2)cc1` (stereo not given), the Potency entry in [19], in [3], in experiment [16] and in experiment [18] was “inactive” in each case. Further, the compound was called inactive in experiment [4], in [5], in experiment [6], in experiment [7], in experiment [8] and in [9]. Besides, the compound was called inactive in experiment [10], in experiment [11], in experiment [12], in [13] and in experiment [14].
